Data published in PubChem BioAssay (Tox21).
Records with an inconclusive call do not appear. Calls of active or inactive are those of the source. Calls come from the whole dose curve; as a rule, active = well fitted cell-killing curve with a large enough effect in the repeat runs; inconclusive = weak or mixed curves; inactive = flat fitted curve, though single readings scatter.

Experiment: qHTS RealTime-Glo MT Cell Viability Assay in HepG2 cells - 16 hour (AID 1224885); note: nearly all actives have a fitted effect of over 50% in size
Conditions: RealTime-Glo luminescence; series mostly up to 76.8 µM; activity change, negative = cytotoxic: at the top concentration
Description: U.S. Tox21 Program National Center for Advancing Translational Sciences [NCATS] NIH Chemical Genomics Center [NCGC] U.S. Environmental Protection Agency [EPA] National Institutes of Environmental Health Sciences [NIEHS] National Toxicology Program [NTP] U.S. Food and Drug Administration [FDA] Tox21 Assay Overview: Measure of cell viability is critical in the cell-base assay. Analysis of cell viability is necessary for the characterization of cell responses to cytotoxic drugs and environmental stress. A RealTime-Glo MT Cell Viability Assay to monitor cell viability in real time of continues cell culture during 40 hours of compound treatment was used to screen Tox21 10K library compounds in HepG2 cells. The RealTime-Glo MT Cell Viability Assay is a nonlytic, homogeneous, bioluminescent method to measure cell viability in real time using a simple, plate-based method. The assay involves adding NanoLuc luciferase and a cell-permeant prosubstrate to cells in culture. Viable cells reduce the proprietary prosubstrate to generate a substrate for NanoLuc luciferase. This substrate diffuses from cells into the surrounding culture medium, where it is rapidly used by the NanoLuc Enzyme to produce a luminescent signal. The signal correlates with the number of viable cells, making the assay well suited for cytotoxicity studies.
Tox21 Assay Protocol Summary: The mixture of HepG2 cell suspension and reagents were dispensed at 600cells/6 ul/well in 1536-well tissue culture treated black solid bottom plates using a Multidrop dispenser. After the assay plates were incubated at a 37 C/5% CO2 incubator for 5 hours, 23 nL of compounds dissolved in DMSO, positive and negative controls was transferred to the assay plate by a pintool work station. The plates were incubated at 37 C for 40 hours. The luminescence intensity were measured at 0h, 8h, 16h, 24h, 32h and 40h time points using ViewLux plate reader during compound treatment.
% is set by controls: 0 for no effect and ±100 for the full control effect; potency is the fitted concentration of half-maximal effect.

Row | SMILES | activity change, negative = cytotoxic | Potency
1 | C/C=C(\C)C(=O)OCCC(C)CCC=C(C)C (stereo not given) | 1.61% (inactive) | –
2 | COc1ccccc1N=Nc1c(S(=O)(=O)O)cc2cc(S(=O)(=O)O)cc(NC(C)=O)c2c1O | -10.8% (inactive) | –
3 | CCC(C(=O)OCCOCCN(CC)CC)c1ccccc1 (stereo not given) | -2.23% [at 35.3 µM] (inactive) | –
4 | C(=C\c1ccccc1)/CN1CCN(C(c2ccccc2)c2ccccc2)CC1 | -23.6% [at 35.3 µM] (inactive) | –
5 | CC1=NN(c2ccc(C(=O)O)cc2)C(=O)C1 | -3.77% (inactive) | –
6 | Cc1ccc(S)cc1 | -4.25% (inactive) | –
7 | Nc1ccc(S(=O)(=O)O)cc1 | 1.11% (inactive) | –
8 | C=CC(=C)CCCC(C)(C)OC(C)=O | 2.53% (inactive) | –
9 | CCCCC/C(=C\c1ccccc1)CO | -2.74% (inactive) | –
10 | Cc1cc2nc3ccc(=[N+](C)C)cc-3sc2cc1N | – | 9.52 µM (active)
11 | CCCCOC(=O)CCS | 4.2% (inactive) | –
12 | Nc1ccc(Cl)cc1[N+](=O)[O-] | -8.65% (inactive) | –
13 | COCC(O)CO (stereo not given) | -9.81% (inactive) | –
14 | Cc1nc2ccccn2c(=O)c1CCN1CCC(C(=O)c2ccc(F)cc2)CC1 | -8.65% [at 35.3 µM] (inactive) | –
15 | CC(C)C(OC(=O)c1ccccc1)C(C)(C)COC(=O)c1ccccc1 (stereo not given) | -11.2% (inactive) | –
16 | CCOCCn1c(C2CCN(CCc3ccc(C(C)(C)C(=O)O)cc3)CC2)nc2ccccc21 | 6.31% [at 35.3 µM] (inactive) | –
17 | Cc1cnc(C)c(C)n1 | 0.235% (inactive) | –
18 | Fc1ccccc1[C@@H](F)COC1CCC(Nc2ncnc3[nH]ncc23)CC1 (stereo not given in full) | -17.1% (inactive) | –
19 | Cc1ccc(/C=N/n2c(-c3ccccc3)csc2=S)cc1 | -18% [at 35.3 µM] (inactive) | –
20 | CN1CCN(c2c(F)cc3c(=O)c(C(=O)O)cn4c3c2OCN4C)CC1 | 4.97% [at 15.8 µM] (inactive) | –

Row | SMILES | activity change, negative = cytotoxic | Potency
21 | CC1(C)C(=O)N(Br)C(=O)N1Cl | -0.647% (inactive) | –
22 | Cc1cc(C(=C2C=CC(=Nc3ccc(S(=O)(=O)O)cc3S(=O)(=O)O)C=C2)c2ccc(Nc3ccc(S(=O)(=O)O)cc3)cc2)ccc1N | 1.68% [at 35.3 µM] (inactive) | –
23 | CCOC(=O)/C=C/C(=O)O | 1.64% (inactive) | –
24 | Cc1oc(C)c(C(=O)Nc2ccccc2)c1C | -4.6% (inactive) | –
25 | CCC(=O)Oc1ccc(/C(CC)=C(\CC)c2ccc(OC(=O)CC)cc2)cc1 | -10.1% (inactive) | –
26 | CCC(C(=O)OCCN(CC)CC)c1ccccc1 (stereo not given) | -0.194% [at 35.3 µM] (inactive) | –
27 | CC1CN(c2cc3c(cc2F)c(=O)c(C(=O)O)cn3-c2ccc(F)cc2F)CCN1 (stereo not given) | 2.01% [at 6.97 µM] (inactive) | –
28 | O=Cc1c(Cl)cccc1Cl | -0.108% (inactive) | –
29 | O=c1[nH]c2ccc(S(=O)CCN3CCC(Cc4ccc(F)cc4)CC3)cc2o1 (stereo not given) | -9.98% (inactive) | –
30 | OC(CCCN1CCCCC1)(c1ccccc1)c1ccccc1 | -3.29% [at 35.3 µM] (inactive) | –
31 | [O]=[Bi] | 1.05% [at 6.97 µM] (inactive) | –
32 | C=C(C)C(=O)OCCOC(=O)CC(C)=O | 2.82% (inactive) | –
33 | COC(=O)Nc1nc2ccc(C(=O)c3cccs3)cc2[nH]1 | -16.9% [at 35.3 µM] (inactive) | –
34 | OCCSc1ccccc1 | 0.274% (inactive) | –
35 | Cc1cc(O)c2c(O)c3c(O)cccc3cc2c1 | -4.42% [at 35.3 µM] (inactive) | –
36 | CC(=O)[C@H]1CC[C@H]2[C@@H]3C=CC4=CC(=O)CC[C@@]4(C)[C@@H]3CC[C@]12C | -8.49% [at 35.3 µM] (inactive) | –
37 | CC(COc1ccc(C(C)(C)C)cc1)OS(=O)OCCCl (stereo not given) | -18.2% (inactive) | –
38 | C=CC(C)(O)CCCC(C)CCCC(C)CCCC(C)C (stereo not given) | 1.61% (inactive) | –
39 | C/C(=N/NC(=O)c1ccncc1)C(=O)O | 1.03% [at 35.3 µM] (inactive) | –
40 | CC(C)CCCCCCOC(=O)CCCCC(=O)OCCCCCCC(C)C | 0.732% (inactive) | –
